# V-ATPase pH: regulators of yeast V-ATPase proton transport; S. cerevisiae, pHLuorin cytosolic pH fluorescence; response, % at 10 µM; actives 0.37% (n = 350,000); AID 504577; in the data active means response mostly above about 7.3%, no sharp cut-off; inactive means mostly below about 5.4%; further: actives read high
# TIM10 inh: inhibits growth of TIM10 yeast strain. S. cerevisiae TIM10 strain growth, BacTiter-Glo luminescence, 24 h. inhibition, % at 10 µM. actives 1.4% (n = 330,000). AID 463195;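 active means inhibition of 40% or more at the single tested concentration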;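 further: wild-type TIM10 isogenic control strain grown at permissive 25 °C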
# PfHsp90 yeast 2: inhibits growth of yeast expressing Plasmodium falciparum Hsp90 | S. cerevisiae expressing PfHsp90, BacTiter-Glo ATP, 48 h; yeast lacking PDR1 and PDR3 efflux regulators | inhibition, % at 9.4 µM | actives 0.32% (n = 310,000);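 active means every replicate shows inhibition above about 80%, whatever the replicate mean, limit read from the data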
# tim10-1 inh: tim10-1 yeast growth inhibition | inhibition, % at 20 µM | S. cerevisiae tim10-1 ts strain growth, BacTiter-Glo, 24 h | actives 2.2% (n = 330,000) | AID 463190;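 active means inhibition of at least 40%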;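 further: mutant grown at 25 °C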
# tim23-1 inh: inhibits growth of tim23-1 mutant yeast | S. cerevisiae tim23-1 growth, BacTiter-Glo luminescence, 24 h | inhibition, % at 20 µM | actives 1.3% (n = 330,000) | AID 463212;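 active means growth inhibition of the mutant yeast at or above 50%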;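 further: temperature-sensitive mutant grown at 25 °C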
# tim23-1 confirm: tim23-1 yeast growth inhibition, confirmed. shares compounds with tim23-1 inh. S. cerevisiae tim23-1 growth, BacTiter-Glo luminescence, 24 h. inhibition, % at 20 µM. actives 83% (n = 4,400). AID 463218;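 active means inhibition above about 39% in either of two replicate wells at 20 µM, limit read from the data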;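 further: temperature-sensitive tim23-1 mutant grown at 25 °C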
# Numbers stand for hits; - = inactive; . = no result shown. In the library only some 3.7% were active in any assay of this set; here they are far more common.
SMILES,V-ATPase pH,TIM10 inh,PfHsp90 yeast 2,tim10-1 inh,tim23-1 inh,tim23-1 confirm
COc1ccc(Nc2nc(N)c([N+](=O)[O-])c(NC3CCCCC3)n2)cc1,-,-,-,-,62.1,51.9
C/C(=N\OCC(=O)N/N=C/c1ccccc1O)c1cccs1,-,-,.,-,56.4,57.1
CC(C)CN1Cc2ccccc2Oc2cc(Br)ccc2S1(=O)=O,-,-,-,-,50.9,-
Cc1cc(C)c2nc(NNC(=O)c3cc(-c4cccs4)nc4ccccc34)sc2c1,-,-,-,-,-,.
COc1cc2[nH]c(C(=O)NCc3ccccc3)cc2c(OC)c1OC,-,-,-,-,-,.
CN=C1S/C(=C\c2cccc(Cl)c2Cl)C(=O)N1C,-,-,.,-,50,60
C=CCn1c(COc2ccc(F)cc2)nnc1SCC(=O)NC1CCS(=O)(=O)C1 (stereo not given),-,-,-,-,-,.
COc1ccc(S(=O)(=O)N2CCCCC2)cc1NC(=O)CCNC(=O)c1ccc(Cl)cc1,-,-,-,-,-,.
COC(=O)c1ccsc1NC(=O)CSc1nnnn1Cc1ccccc1,-,-,-,-,50.9,-
CC(C)CC(=O)N1CCN(Cc2ccc(Br)cc2)CC1,-,-,-,-,-,.
CCN1C(=O)[C@H]2[C@@H](c3ccc(OC)cc3)N[C@]3(CCCN(Cc4ccc(Br)cc4)C3=O)[C@H]2C1=O,-,.,.,.,.,.
Cc1nnc(SCC(=O)N2CCCCC2)n1CC1CCCO1 (stereo not given),-,-,-,-,68.8,-
CCOC(=O)/C(=C/c1ccc(OC(=O)c2ccncc2)cc1)C(C)=O,-,-,-,-,53.1,69.7
COc1cccc(NC(=O)Nc2ccc3c(c2)OCO3)c1,-,-,-,-,-,.
CN1c2ccsc2/C(=N/Nc2ccccc2)CS1(=O)=O,-,-,-,-,52.8,-
O=C(NCCc1ccc2c(c1)OCCO2)c1cc(S(=O)(=O)N2CCCC2)ccc1Br,-,.,-,.,.,.
NC(=O)c1ccc(N=Cc2c(O)ccc3ccccc23)cc1,-,-,-,-,57.3,45.0
CCCCNC(=O)O[C@H]1C[C@@H]2CCN3C(=O)CCC[C@H]([C@H]1Cc1ccccc1)[C@H]23,-,-,-,-,-,.
C=CCNC(=O)c1n[nH]c2c1CC(C(C)(C)CC)CC2 (stereo not given),-,-,-,-,53,56
C/C(=N\Nc1nc2ccccc2s1)c1cccs1,-,-,-,-,64,48
O=C1NC(=Nc2ccccc2)S/C1=C\c1cccs1,-,-,-,-,65.0,72.3
COc1ccc(NC(=O)Nc2cccc3c2O[C@@H](CN(C)S(=O)(=O)c2cn(C)cn2)[C@@H](C)CN([C@H](C)CO)C3=O)cc1,-,-,-,-,-,.
O=C(Nc1cccc(-c2nnc(-c3ccccc3)o2)c1)c1ccc(Br)o1,-,-,-,-,73,63
Cn1cc(C(=O)c2ccc(Cl)cc2)cc1-c1nc2ccccc2n1C,-,-,.,-,64,48
N/C(=N\OC(=O)c1ccc(Br)o1)c1cccnc1,-,-,-,-,-,.
SMILES,V-ATPase pH,TIM10 inh,PfHsp90 yeast 2,tim10-1 inh,tim23-1 inh,tim23-1 confirm
O=C(NC(=S)NCc1ccc(Cl)cc1Cl)c1ccco1,-,-,-,-,-,.
CCOC(=O)C1=C(C)C/C(=N\NC(=O)c2ccccc2O)CC1,-,-,-,-,-,.
O=C(Nc1ccc2c(c1)OCCO2)c1cccc(Br)c1,-,-,-,-,56.0,57.9
N=C1/C(=C\c2coc3ccccc3c2=O)C(=O)N=C2SC=CN12,-,-,-,-,65,71
Cc1cccc(C(=O)OCC(=O)NCCNC(=O)COC(=O)c2cccc(C)c2C)c1C,-,-,-,-,-,.
CN(CC(=O)Nc1cccc(F)c1)C(=O)CSc1nc2ccccc2s1,-,-,-,-,-,.
Cc1ccc(NC(=O)Nc2c(C)n(C)n(-c3ccccc3)c2=O)cc1,-,-,-,-,94.2,-
Cc1ccc(S(=O)(=O)n2ccc(OC(=O)c3cccs3)n2)cc1,-,-,-,-,58,57
CC1N(C(=O)N2CCOCC2)CCN1S(=O)(=O)c1cccc(C(F)(F)F)c1 (stereo not given),-,-,-,-,-,.
Cc1ccc(N/C=C/C(=O)c2cccs2)cc1,-,-,-,-,55.7,56.7
CCOc1ccc(C(=O)NNC(=O)CN2C(=O)NC3(CCCC3)C2=O)cc1,-,-,-,-,-,.
CCCNC(=O)c1onc(CSc2ccc(Cl)cc2)c1C(=O)NCCC(C)C,-,-,-,-,-,.
CCCCCCOC(=O)CC1CC(C(C)=O)C1(C)C (stereo not given),-,.,-,.,.,.

# Source: PubChem (several laboratories)
